Targets with a hit are over-represented here; the source holds about 8,800 in all. About 0.5% of all pairs of compound and target were hits.
compound: CS(=O)(=O)CCNCc1ccc(-c2ccc3ncnc(Nc4ccc(OCc5cccc(F)c5)c(Cl)c4)c3c2)o1 [lapatinib]; assay: log2 fold change, soluble protein after heating vs DMSO (PISA); higher = thermal stabilisation; K562 lysate, 10 uM; active = over 0.2 and 3.5 SD of the protein, either way, in both replicates (recomputed)
Procedure, shortened: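 K562 pellets were dounce-homogenised in PBS pH 7.4 containing 1 mM MgCl2, and the crude extract, at 1 mg/mL protein, was exposed to 10 μM compound for 30 min. Aliquots were heated for 3 min across 48°C-58°C, pooled, brought to 0.5% NP-40 at 4°C and spun at 21,000xg for 90 min, with the supernatant taken as soluble protein. TMTpro 16plex LC-MS/MS with equalised channel sums quantified that protein. Values are log-two fold changes in thermal stability relative to solvent controls, taken from duplicates.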

Sequence of UniProt O76041 (O76041 whole entry, looked up): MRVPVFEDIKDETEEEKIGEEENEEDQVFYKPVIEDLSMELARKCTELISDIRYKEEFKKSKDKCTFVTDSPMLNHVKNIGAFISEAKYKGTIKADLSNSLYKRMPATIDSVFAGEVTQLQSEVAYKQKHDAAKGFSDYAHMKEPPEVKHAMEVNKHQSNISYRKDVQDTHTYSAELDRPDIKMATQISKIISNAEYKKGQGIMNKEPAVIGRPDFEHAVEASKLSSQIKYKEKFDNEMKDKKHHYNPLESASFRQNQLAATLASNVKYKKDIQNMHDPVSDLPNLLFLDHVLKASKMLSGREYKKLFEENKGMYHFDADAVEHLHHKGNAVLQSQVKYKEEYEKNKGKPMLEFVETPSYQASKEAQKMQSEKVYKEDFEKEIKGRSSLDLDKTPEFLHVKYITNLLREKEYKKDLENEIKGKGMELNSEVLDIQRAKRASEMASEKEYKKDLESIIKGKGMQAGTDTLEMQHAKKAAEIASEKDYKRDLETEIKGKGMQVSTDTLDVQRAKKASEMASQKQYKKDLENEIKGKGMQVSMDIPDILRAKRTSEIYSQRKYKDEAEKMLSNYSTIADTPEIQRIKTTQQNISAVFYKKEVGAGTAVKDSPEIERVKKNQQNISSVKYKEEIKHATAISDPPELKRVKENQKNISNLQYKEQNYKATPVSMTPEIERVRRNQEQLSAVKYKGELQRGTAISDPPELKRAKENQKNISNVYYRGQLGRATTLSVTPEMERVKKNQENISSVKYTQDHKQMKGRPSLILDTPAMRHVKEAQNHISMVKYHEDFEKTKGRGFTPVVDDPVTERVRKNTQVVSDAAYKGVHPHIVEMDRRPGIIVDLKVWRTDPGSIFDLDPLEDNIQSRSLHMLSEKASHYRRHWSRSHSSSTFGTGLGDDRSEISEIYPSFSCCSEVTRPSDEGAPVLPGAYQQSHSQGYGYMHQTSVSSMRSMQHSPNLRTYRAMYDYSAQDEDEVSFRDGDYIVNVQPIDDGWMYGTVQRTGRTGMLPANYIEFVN
Sequence of UniProt P03886 (P03886 whole entry, looked up): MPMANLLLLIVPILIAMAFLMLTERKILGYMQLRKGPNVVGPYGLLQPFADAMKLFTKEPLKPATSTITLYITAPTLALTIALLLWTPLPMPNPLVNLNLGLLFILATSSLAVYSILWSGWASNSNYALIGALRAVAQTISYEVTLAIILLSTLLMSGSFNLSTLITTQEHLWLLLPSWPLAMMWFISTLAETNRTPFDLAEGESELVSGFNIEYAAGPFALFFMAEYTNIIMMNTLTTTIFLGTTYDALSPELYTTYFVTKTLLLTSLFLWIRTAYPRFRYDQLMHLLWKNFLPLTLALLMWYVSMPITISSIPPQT
Sequence of UniProt Q8NCF5 (Q8NCF5 whole entry, looked up): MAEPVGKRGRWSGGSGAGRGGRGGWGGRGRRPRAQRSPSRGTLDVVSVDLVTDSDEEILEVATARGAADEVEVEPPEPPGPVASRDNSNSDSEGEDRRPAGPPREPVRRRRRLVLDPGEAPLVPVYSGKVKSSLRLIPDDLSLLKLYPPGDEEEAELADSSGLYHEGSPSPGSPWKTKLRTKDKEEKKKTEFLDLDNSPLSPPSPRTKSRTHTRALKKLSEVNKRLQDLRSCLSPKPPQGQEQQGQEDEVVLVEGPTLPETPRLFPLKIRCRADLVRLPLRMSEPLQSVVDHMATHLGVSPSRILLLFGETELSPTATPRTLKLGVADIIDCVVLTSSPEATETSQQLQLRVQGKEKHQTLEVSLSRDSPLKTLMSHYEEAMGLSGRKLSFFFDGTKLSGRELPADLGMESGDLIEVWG
Sequence of UniProt Q15653 (Q15653 whole entry, looked up): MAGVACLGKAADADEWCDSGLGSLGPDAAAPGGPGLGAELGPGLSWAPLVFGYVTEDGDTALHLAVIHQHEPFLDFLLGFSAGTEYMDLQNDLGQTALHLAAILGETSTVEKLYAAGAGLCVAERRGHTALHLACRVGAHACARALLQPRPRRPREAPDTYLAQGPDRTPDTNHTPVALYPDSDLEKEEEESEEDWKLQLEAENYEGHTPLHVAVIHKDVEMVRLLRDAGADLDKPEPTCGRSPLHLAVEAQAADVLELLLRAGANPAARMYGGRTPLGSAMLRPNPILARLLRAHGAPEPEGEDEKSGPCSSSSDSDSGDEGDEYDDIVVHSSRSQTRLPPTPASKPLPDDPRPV
Sequence of UniProt Q99417 (Q99417 whole entry, looked up): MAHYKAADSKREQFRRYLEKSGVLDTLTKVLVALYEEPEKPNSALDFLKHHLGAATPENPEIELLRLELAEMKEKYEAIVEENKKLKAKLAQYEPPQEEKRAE
Sequence of UniProt O95644 (O95644 whole entry, looked up): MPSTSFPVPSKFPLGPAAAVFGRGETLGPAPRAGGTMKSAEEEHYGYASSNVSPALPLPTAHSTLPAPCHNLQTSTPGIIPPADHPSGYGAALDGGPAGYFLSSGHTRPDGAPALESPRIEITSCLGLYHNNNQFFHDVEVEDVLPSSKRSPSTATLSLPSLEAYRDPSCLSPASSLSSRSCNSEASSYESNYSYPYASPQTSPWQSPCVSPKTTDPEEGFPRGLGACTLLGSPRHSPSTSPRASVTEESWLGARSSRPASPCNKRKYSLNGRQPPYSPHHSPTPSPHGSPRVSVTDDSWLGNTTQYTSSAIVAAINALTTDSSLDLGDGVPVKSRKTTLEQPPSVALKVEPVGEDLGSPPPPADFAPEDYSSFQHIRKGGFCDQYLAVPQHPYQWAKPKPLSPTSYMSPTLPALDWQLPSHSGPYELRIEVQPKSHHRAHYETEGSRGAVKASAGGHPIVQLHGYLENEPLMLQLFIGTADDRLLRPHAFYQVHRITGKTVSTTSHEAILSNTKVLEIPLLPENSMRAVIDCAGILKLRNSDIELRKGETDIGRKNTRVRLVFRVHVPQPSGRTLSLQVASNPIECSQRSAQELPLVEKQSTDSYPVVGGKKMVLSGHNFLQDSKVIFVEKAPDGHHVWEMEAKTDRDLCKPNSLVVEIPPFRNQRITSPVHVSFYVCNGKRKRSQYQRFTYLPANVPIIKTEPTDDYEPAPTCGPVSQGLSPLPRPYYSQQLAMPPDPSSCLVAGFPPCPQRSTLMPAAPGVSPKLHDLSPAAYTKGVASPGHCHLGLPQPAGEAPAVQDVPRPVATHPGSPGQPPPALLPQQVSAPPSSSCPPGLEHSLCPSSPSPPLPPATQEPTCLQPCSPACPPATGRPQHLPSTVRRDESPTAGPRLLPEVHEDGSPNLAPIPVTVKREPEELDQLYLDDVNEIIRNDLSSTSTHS
Sequence of UniProt Q9UBD5 (Q9UBD5 whole entry, looked up): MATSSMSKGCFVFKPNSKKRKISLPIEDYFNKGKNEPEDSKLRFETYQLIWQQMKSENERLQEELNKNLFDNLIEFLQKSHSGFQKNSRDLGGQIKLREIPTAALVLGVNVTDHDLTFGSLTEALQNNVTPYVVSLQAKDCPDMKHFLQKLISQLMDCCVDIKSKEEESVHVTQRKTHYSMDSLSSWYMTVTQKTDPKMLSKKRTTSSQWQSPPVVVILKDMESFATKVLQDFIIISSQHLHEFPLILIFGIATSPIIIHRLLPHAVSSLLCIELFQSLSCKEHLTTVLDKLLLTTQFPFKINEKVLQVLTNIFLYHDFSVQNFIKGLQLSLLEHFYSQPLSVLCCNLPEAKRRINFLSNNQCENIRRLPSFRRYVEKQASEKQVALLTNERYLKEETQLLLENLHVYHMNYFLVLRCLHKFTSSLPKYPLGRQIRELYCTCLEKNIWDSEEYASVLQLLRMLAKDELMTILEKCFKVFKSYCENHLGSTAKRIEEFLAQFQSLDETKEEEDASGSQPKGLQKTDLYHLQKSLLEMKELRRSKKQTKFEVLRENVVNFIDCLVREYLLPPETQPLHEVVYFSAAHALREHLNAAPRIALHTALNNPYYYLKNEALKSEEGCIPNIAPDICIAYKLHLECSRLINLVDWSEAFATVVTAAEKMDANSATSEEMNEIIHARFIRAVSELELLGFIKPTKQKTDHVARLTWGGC
Sequence of UniProt Q8TDX7 (Q8TDX7 whole entry, looked up): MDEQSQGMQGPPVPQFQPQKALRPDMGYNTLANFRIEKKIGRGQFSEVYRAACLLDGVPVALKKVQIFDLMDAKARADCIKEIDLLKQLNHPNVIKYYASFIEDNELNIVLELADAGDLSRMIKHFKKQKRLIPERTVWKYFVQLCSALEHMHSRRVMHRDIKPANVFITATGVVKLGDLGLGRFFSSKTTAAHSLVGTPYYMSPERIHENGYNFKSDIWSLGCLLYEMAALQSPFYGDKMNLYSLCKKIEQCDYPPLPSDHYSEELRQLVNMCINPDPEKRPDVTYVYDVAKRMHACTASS
Sequence of UniProt Q96NT1 (Q96NT1 whole entry, looked up): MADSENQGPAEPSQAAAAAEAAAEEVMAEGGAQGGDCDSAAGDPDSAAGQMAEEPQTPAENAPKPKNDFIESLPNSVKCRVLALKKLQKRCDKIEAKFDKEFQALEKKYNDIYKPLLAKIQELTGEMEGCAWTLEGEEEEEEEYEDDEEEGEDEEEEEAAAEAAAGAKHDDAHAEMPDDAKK
Sequence of UniProt Q9NQR4 (Q9NQR4 whole entry, looked up): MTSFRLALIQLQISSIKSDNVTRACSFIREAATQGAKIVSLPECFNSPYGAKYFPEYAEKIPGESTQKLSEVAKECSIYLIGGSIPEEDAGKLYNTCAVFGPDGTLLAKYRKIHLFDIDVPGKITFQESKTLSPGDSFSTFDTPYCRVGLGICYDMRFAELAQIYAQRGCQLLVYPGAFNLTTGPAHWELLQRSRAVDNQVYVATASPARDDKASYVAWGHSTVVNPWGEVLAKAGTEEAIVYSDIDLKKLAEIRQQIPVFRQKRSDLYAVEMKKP

log2 fold change, inactive:
NAP1L5 (UniProt Q96NT1) 0.079
MT-ND1 (UniProt P03886) -0.025
NFATC2IP (UniProt Q8NCF5) 0.002
MYCBP (UniProt Q99417) 0.01
NIT2 (UniProt Q9NQR4) 0.002
NEBL (UniProt O76041) 0.054
NFKBIB (UniProt Q15653) 0.093
NEK7 (UniProt Q8TDX7) -0.035
NCOR1 (UniProt O75376) 0.046
ORC3 isoform 2 (UniProt Q9UBD5) -0.014
NCK1 (UniProt P16333) 0.025
NFATC1 (UniProt O95644) -0.003
